The values below come from PubChem BioAssay (Tox21).

Molecules are shown by their SMILES. Values joined by “and” are separate entries in the source; they are usually repeats but may differ in a detail not shown here. Equal entries are not always repeated. Records with an inconclusive call do not appear. The source holds several records for some structures; these can differ, active in one and inactive in another. Active and inactive are the calls of the source. Calls come from the whole dose curve; as a rule, active = well fitted curve in the direction sought with a large enough effect in the repeat runs; inconclusive = weak or mixed curves; inactive = no such curve, though single readings can be large; an effect the other way counts as inactive or inconclusive.

Assay [1] concerns the target Cytochrome P450 2C19 (Homo sapiens) (UniProt P33261). The assay is described as follows: Cytochrome P450 Family 2 Subfamily C Member 19 (CYP2C19) small molecule antagonists: luciferase reporter qHTS assay (AID 1671197). Note: nearly all actives have a fitted effect of over 65% in size. The note with it: P450-Glo CYP2C19 enzyme, luciferin luminescence, 1 h; series mostly up to 115 µM. The method in brief:
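P450-Glo CYP2C19 system: enzyme-substrate mix with compound 10 min at room temperature, then NADPH regeneration solution, 1 h at 37C. Proluciferin-to-luciferin conversion detected by luminescence after 20 min with detection reagent; ketoconazole as positive control.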

Assay [2] deals with Cytochrome P450 2C9 (Homo sapiens) (UniProt P11712). The assay is described as follows: Cytochrome P450 Family 2 Subfamily C Member 9 (CYP2C9) small molecule antagonists: luciferase reporter qHTS assay (AID 1671198). Note: nearly all actives have a fitted effect of over 50% in size. The note with it: P450-Glo CYP2C9 enzyme assay, luciferin luminescence; series mostly up to 115 µM. The method in brief:
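P450-Glo proluciferin substrate with CYP2C9 enzyme; 10 min RT preincubation, then NADPH regeneration 1 h at 37C; luciferin detection reagent 20 min RT, luminescence in relative luminescence units.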
In general terms: Reporter assays use an easily measured gene product as a stand-in for the process of interest.

Assay [3] concerns the target Cytochrome P450 1A2 (Homo sapiens) (UniProt P05177). The assay is described as follows: Cytochrome P450 Family 1 Subfamily A Member 2 (CYP1A2) small molecule antagonists: luciferase reporter qHTS assay (AID 1671199). Note: nearly all actives have a fitted effect of over 50% in size. The note with it: P450-Glo CYP1A2 enzyme, luciferin luminescence, 1 h; series mostly up to 115 µM. The method, boiled down:
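Luminescence readout (relative luminescence units) after luciferin detection reagent, 20 min RT. Preceded by 1 h room-temperature CYP1A2 reaction with NADPH regeneration solution following 10 min compound preincubation with enzyme and proluciferin substrate. Furafylline positive control.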

In assay [4] the target is Voltage-gated inwardly rectifying potassium channel KCNH2 (Homo sapiens) (UniProt Q12809). Description: Human Ether-a-go-go-Related Gene (hERG) channel small molecule antagonists: fluorescence cell-based qHTS assay (AID 1671200). Note: nearly all actives have a fitted effect of over 50% in size. The settings on record: hERG-U2OS cells, FluxOR thallium flux fluorescence; series mostly up to 76.8 µM. The method in brief: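 In this thallium-flux screen, overnight-cultured U2OS cells bearing the channel are dye-loaded in darkness for an hour, rested 10 min at room temperature, and then monitored kinetically at 480/540 nm for two minutes post-stimulus.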

Assay [5] deals with Cytochrome P450 3A4 (Homo sapiens) (UniProt P08684). Description: Cytochrome P450 Family 3 Subfamily A Member 4 (CYP3A4) small molecule antagonists: luciferase reporter qHTS assay (AID 1671201). Note: nearly all actives have a fitted effect of over 50% in size. The note with it: P450-Glo CYP3A4 enzyme, luciferin luminescence, 1 h; series mostly up to 115 µM. The method, boiled down: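 CYP3A4 activity was followed with a P450-Glo proluciferin substrate. Test compounds in DMSO were preincubated 10 min; NADPH regeneration then ran 1 h, and light output was read 20 min after detection reagent.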
Potency is the fitted concentration of half-maximal effect.

Sequence of Cytochrome P450 2C9 (Homo sapiens) (P11712 whole entry, looked up): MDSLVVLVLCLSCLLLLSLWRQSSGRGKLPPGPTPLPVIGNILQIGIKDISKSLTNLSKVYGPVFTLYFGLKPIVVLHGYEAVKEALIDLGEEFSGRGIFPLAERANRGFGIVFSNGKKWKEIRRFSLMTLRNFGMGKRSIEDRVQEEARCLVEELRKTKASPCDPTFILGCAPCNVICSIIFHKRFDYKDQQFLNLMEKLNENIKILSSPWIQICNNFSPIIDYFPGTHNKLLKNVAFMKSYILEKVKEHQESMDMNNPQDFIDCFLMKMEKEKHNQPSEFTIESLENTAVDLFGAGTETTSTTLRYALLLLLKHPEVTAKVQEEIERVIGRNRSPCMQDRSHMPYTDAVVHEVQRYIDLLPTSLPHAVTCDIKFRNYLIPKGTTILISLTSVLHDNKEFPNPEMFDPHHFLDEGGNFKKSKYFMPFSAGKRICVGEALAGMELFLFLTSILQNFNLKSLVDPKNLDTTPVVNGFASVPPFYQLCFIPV
Sequence of Cytochrome P450 3A4 (Homo sapiens) (P08684 whole entry, looked up): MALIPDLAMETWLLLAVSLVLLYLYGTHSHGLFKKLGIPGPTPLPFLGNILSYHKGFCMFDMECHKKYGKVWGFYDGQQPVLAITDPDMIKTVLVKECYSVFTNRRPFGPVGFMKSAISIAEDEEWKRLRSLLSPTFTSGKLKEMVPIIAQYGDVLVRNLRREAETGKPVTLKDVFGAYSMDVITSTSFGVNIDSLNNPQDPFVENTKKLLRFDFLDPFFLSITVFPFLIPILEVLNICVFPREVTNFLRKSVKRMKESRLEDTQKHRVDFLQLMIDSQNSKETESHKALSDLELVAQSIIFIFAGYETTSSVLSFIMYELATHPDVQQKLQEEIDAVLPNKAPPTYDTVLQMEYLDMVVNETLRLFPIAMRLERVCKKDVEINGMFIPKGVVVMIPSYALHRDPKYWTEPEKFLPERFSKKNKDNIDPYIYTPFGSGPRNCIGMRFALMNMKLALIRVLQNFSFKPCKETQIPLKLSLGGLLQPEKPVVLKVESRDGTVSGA
Sequence of Cytochrome P450 2C19 (Homo sapiens) (P33261 whole entry, looked up): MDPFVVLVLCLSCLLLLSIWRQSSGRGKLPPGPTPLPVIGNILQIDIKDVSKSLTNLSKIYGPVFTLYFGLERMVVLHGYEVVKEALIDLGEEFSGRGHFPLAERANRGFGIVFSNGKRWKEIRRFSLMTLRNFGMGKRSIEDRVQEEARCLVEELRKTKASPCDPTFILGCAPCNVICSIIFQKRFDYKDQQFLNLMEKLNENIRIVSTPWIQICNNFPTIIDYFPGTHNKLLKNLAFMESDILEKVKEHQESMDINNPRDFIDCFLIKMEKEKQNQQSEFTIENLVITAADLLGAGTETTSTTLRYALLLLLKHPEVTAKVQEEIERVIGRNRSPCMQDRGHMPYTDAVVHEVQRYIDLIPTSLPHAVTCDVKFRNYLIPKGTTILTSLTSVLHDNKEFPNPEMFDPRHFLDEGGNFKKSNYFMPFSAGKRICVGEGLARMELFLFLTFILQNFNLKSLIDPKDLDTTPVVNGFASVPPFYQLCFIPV
Sequence of Cytochrome P450 1A2 (Homo sapiens) (P05177 whole entry, looked up): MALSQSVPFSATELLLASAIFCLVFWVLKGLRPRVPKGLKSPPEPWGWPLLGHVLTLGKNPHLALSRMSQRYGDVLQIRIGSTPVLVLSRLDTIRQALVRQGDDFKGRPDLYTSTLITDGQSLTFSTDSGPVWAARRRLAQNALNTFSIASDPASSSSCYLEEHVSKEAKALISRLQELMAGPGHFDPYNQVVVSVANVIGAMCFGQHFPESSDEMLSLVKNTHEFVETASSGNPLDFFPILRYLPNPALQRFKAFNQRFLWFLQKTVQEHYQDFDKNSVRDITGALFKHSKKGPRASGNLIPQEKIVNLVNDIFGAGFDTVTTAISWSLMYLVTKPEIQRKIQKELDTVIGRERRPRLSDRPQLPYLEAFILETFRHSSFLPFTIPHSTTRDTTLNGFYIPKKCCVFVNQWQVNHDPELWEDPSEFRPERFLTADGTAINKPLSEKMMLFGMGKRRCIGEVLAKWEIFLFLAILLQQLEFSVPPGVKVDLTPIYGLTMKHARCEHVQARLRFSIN
Sequence of Voltage-gated inwardly rectifying potassium channel KCNH2 (Homo sapiens) (Q12809 whole entry, looked up): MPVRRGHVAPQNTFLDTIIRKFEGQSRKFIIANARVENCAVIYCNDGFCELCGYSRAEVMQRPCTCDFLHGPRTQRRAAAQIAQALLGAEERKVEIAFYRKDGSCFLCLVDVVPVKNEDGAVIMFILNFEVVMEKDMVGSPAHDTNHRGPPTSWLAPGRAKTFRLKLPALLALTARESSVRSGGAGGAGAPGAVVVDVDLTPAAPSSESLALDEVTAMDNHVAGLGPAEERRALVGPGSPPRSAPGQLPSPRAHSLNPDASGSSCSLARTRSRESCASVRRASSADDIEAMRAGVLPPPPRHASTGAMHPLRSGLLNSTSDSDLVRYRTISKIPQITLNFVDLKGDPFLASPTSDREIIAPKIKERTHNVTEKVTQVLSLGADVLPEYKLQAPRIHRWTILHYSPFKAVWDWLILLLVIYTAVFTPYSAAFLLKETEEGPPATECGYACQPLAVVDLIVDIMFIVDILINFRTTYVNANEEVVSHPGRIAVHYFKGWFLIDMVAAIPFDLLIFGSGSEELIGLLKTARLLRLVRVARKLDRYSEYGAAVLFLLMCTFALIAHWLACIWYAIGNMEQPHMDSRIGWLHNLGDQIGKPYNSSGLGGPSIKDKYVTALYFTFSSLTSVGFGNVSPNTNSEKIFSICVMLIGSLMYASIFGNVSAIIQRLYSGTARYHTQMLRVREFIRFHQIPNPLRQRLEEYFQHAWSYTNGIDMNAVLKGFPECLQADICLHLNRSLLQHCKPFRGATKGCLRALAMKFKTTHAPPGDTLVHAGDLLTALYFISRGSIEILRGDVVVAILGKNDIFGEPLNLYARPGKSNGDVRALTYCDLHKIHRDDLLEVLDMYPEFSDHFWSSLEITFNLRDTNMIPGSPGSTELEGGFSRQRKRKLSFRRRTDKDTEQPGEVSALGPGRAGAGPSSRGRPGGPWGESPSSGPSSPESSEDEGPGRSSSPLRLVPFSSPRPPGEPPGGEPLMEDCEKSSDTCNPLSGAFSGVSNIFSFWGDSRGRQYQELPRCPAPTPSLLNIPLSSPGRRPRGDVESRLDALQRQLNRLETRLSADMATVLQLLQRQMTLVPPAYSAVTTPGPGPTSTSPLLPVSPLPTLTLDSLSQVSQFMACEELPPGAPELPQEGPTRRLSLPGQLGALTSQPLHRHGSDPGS

`O=P1(N(CCCl)CCCl)NCCCO1` (centres undefined): the Potency in assay [1] was 71.8 µM (active) and inactive. For the same molecule, the Potency entry in assay [2], in assay [3] and in assay [4] was “inactive” throughout.
Take `OCCOc1ccccc1`: the Potency entry in assay [1], in assay [2], in assay [3], in assay [4] and in assay [5] was “inactive” throughout.
In the case of `CCCC[n+]1ccc(C)cc1`, the Potency result in assay [2] was “inactive and 22.3 µM (active)”; in assay [3], 36.1 µM (active) and 35.4 µM (active) and inactive. Moreover, the Potency entry in assay [4] and in assay [5] was “inactive” throughout.
On to `CCC(=O)C(CC(C)N(C)C)(c1ccccc1)c1ccccc1` (centres undefined), for which the Potency entry in assay [2] and in assay [3] was “inactive” throughout. Also, the Potency in assay [4] is 43.8 µM (active).
In the case of `Cc1cc(-c2ccc(N)c(C)c2)ccc1N`, the Potency in assay [1] was 6.4 µM (active) [middle of 4 runs]; in assay [2], 15.9 µM (active) [middle of 4 runs]; in assay [3] it was 509 nM (active) [middle of 4 runs]. Besides, in assay [4], the Potency result is “inactive”.
With `CC[n+]1ccccc1`, the Potency result in assay [2] is “inactive and 9.94 µM (active)”. The Potency entry in assay [3], in assay [4] and in assay [5] was “inactive” throughout.
Regarding `CCCCn1cc[n+](C)c1C`, the Potency entry in assay [2], in assay [4] and in assay [5] was “inactive” in each case. Besides, in assay [3], the Potency result was “inactive and 35.9 µM (active)”.
With `Oc1ccccc1-c1ccccc1`, the Potency in assay [2] is 71 µM (active) and 35.6 µM (active) and 25.8 µM (active); in assay [3], 23 µM (active) [middle of 4 runs]. Further, the Potency result in assay [4] and in assay [5] was “inactive” in each case.
Consider `CCNc1nc(Cl)nc(NCC)n1`, for which the Potency result in assay [2], in assay [4] and in assay [5] was “inactive” each time. Further, the Potency in assay [3] was 11.3 µM (active) and 12.6 µM (active).
Regarding `O=S(=O)(O)O`, the Potency entry in assay [4] is “inactive”.
Turning to `C1CCC(NC2CCCCC2)CC1`, the Potency result in assay [2], in assay [3], in assay [4] and in assay [5] was “inactive” throughout.
Regarding `O=C(O)COc1ccc(Cl)cc1Cl`, the Potency in assay [3] was 31.6 µM (active) and inactive. The Potency entry in assay [4] and in assay [5] was “inactive” in each case.
On to `COP(=O)(OC)C(O)C(Cl)(Cl)Cl` (centres undefined), for which, in assay [4], the Potency result was “inactive”.
For the molecule `CCCn1cc[n+](C)c1`, the Potency result in assay [2], in assay [3], in assay [4] and in assay [5] was “inactive” in each case.
In the case of `O=C(O)CCl`, the Potency entry in assay [2], in assay [3], in assay [4] and in assay [5] was “inactive” each time.
Take `CCCCCCCCCCCCn1cc[n+](C)c1`: the Potency in assay [2] is 9.01 µM (active) and inactive and 64.3 µM (active); in assay [5], 80.3 µM (active) and inactive.
Consider `N#CS`, for which the Potency entry in assay [4] was “inactive”.
As to `C[N+](C)(C)Cc1ccccc1`, the Potency in assay [2] is 79.6 µM (active) and inactive. Besides, the Potency entry in assay [3], in assay [4] and in assay [5] was “inactive” throughout.
Consider `O=C(O)C(Cl)Cl`, for which the Potency result in assay [2], in assay [3], in assay [4] and in assay [5] was “inactive” each time.
With `O=C(O)CC(O)(CC(=O)O)C(=O)O`, the Potency entry in assay [4] is “inactive”.
On the same count and under the same terms, then `O=C(O)c1ccccc1O`, with “inactive”.
On to `CCC[N+]1(C)CCCCC1`, for which the Potency entry in assay [2], in assay [3], in assay [4] and in assay [5] was “inactive” each time.
Regarding `CCCCCCn1cc[n+](C)c1`, the Potency result in assay [2], in assay [3], in assay [4] and in assay [5] was “inactive” each time.
`CC[N+](CC)(CC)CC`: in assay [4], the Potency entry was “inactive”.
For the molecule `O=C(O)C(Cl)(Cl)Cl`, the Potency result in assay [2], in assay [4] and in assay [5] was “inactive” throughout. For the same molecule, the Potency entry in assay [3] was “inactive and 35.6 µM (active)”.
As for `CN(C)[C@@H]1C(=O)C(C(N)=O)=C(O)[C@@]2(O)C(=O)C3=C(O)c4c(O)cccc4[C@@](C)(O)[C@H]3[C@H](O)[C@@H]12`, the Potency in assay [2] is 61.8 µM (active) and 39.6 µM (active). The Potency result in assay [3], in assay [4] and in assay [5] was “inactive” each time.
Consider `Cc1cc(Cl)ccc1OCC(=O)O`, for which the Potency result in assay [3], in assay [4] and in assay [5] was “inactive” each time.
On to `COc1ccc(N)cc1`, for which the Potency in assay [2] was 39.9 µM (active). The Potency entry in assay [3], in assay [4] and in assay [5] was “inactive” in each case.
Take `O=c1nc(O)n(Cl)c(=O)n1Cl`: the Potency result in assay [2], in assay [3], in assay [4] and in assay [5] was “inactive” each time.
Turning to `CC(=O)[O][Hg][c]1ccccc1`, the Potency in assay [2] was 3.96 µM (active) and 2.52 µM (active) and 4.36 µM (active); in assay [3] it was 17.7 µM (active) and 22.4 µM (active) and 27.5 µM (active); in assay [4], 13.7 µM (active) and 13.8 µM (active); in assay [5] it was 4.98 µM (active) and 7.96 µM (active) and 12.3 µM (active).
For the molecule `CCCCn1cc[n+](C)c1`, in assay [4], the Potency result is “inactive”.
Same read-out and setting: then `Oc1cccc2cccnc12`, with “inactive”.
On the same count and under the same terms, next, `C=CCOC(Cn1ccnc1)c1ccc(Cl)cc1Cl` (centres undefined): 24.6 µM (active) and 21.9 µM (active) and 23.9 µM (active); `O=[N+]([O-])O`: “inactive”.
As to `CCCCCCCCCCn1cc[n+](C)c1`, the Potency in assay [2] was 5.7 µM (active) and inactive and 32.6 µM (active); in assay [3], 36 µM (active) and 32.6 µM (active). Also, the Potency result in assay [5] is “inactive”.
`CC(Cl)(Cl)C(=O)O`: the Potency entry in assay [2] is “inactive and 63.3 µM (active)”. The Potency result in assay [3], in assay [4] and in assay [5] was “inactive” throughout.
